Laboratory results published in the supplement of paper PMC10646978.
± gives the standard deviation.

Columns and labels:
Details in all cases: modulator concentration 10 µM
[1] = tested on: RAW-Dual (murine macrophage reporter line); assay: NF-kB reporter (SEAP) activity fold change vs agonist alone; higher = enhanced NF-kB activity
Method in brief: (§1)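 RAW-Dual murine macrophage reporter cells were plated at 50 000 per well in 384-well plates, pin-transferred compound to 10 μM final, and pre-incubated for 1 hour at 37 °C before a PRR agonist was added and the cells incubated overnight. NF-κB activity was read from supernatant SEAP with QUANTI-Blue at 620 nm absorbance, and IRF activity from Lucia luciferase with QUANTI-Luc by luminescence. Each signal was expressed as fold change by dividing by the mean agonist-only control on the same plate. Two replicate plates were averaged, with errors obtained by propagation.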

[2] = tested on: RAW-Dual (murine macrophage reporter line); assay: IRF reporter (Lucia luciferase) activity fold change vs agonist alone; higher = enhanced IRF activity
Method in brief: as §1

[3] = tested on: RAW-Dual (murine macrophage reporter line); assay: viability score (confluency relative to resting cells, overnight) (fraction); higher = more viable, active = viable (0.7 or more)
Method in brief: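 Two confluency masks, generated with IncuCyte software over all imaged wells, were applied to IncuCyte images of RAW-Dual macrophages. The cells, in 384-well plates, had been exposed overnight to 10 μM final compound. The viability score is confluency as a fraction of resting cells, and a compound met the cutoff only with both masks above 70% of resting cells.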

[4] = agonist: CpG ODN 1826 0.5 ug/mL

Structure (SMILES)	NF-kB reporter [1, 4]	NF-kB reporter ([1]; agonist: LPS 0.1 ug/mL)	NF-kB reporter ([1]; agonist: MPLA […])	IRF reporter ([2]; agonist: 3'3'-cGAMP 10 ug/mL)	IRF reporter ([2]; agonist: LPS 0.1 ug/mL)	IRF reporter ([2]; agonist: MPLA […])	viability score [3]
O=C(Cc1ccccc1)NCC(O)Cn1ccccc1=O (stereo unspecified)	0.84 ± 0.037	0.9 ± 0.12	1.02 ± 0.067	1.04 ± 0.072	1.26 ± 0.25	1.43 ± 0.42	1 (active)
O=[N+]([O-])c1ccccc1S(=O)(=O)N1CCCC1	0.974 ± 0.11	1.06 ± 0.065	0.907 ± 0.055	0.921 ± 0.042	1.34 ± 0.087	1.23 ± 0.25	1.01 (active)
Cc1ccc(Sc2c(C)nn(-c3ccccc3)c2OC(=O)C(C)(C)C)cc1	0.74 ± 0.07	0.87 ± 0.075	0.928 ± 0.12	0.557 ± 0.031	1.08 ± 0.1	1.03 ± 0.19	0.963 (active)
CC(C)=CCCC(C)=CC=NNC(=S)Nc1ccc(C)cc1	0.855 ± 0.049	1.12 ± 0.075	1.02 ± 0.065	0.256 ± 0.019	1.55 ± 0.19	1.5 ± 0.18	0.997 (active)
CC(=O)Nc1ccc2nc(NC(=O)c3ccco3)sc2c1	1.05 ± 0.083	1.03 ± 0.09	0.95 ± 0.072	0.827 ± 0.046	1.03 ± 0.069	0.744 ± 0.084	1 (active)
Cc1cccc(OCCCOc2cccc3cccnc23)c1C	0.735 ± 0.068	0.895 ± 0.055	1.07 ± 0.1	0.974 ± 0.053	1.44 ± 0.083	1.7 ± 0.22	0.978 (active)
C[N+]1(C)CCC(OC(=O)C(O)(c2ccccc2)C2CCCC2)C1 (stereo unspecified) [Prestw-746]	0.923 ± 0.061	0.998 ± 0.066	0.943 ± 0.062	0.949 ± 0.031	1.24 ± 0.16	1.13 ± 0.17	1.01 (active)
COc1cc(OC)c(C(=O)CCCN2CCCC2)c(OC)c1.Cl	0.98 ± 0.096	1.01 ± 0.063	1 ± 0.057	0.937 ± 0.081	0.941 ± 0.035	0.899 ± 0.07	1 (active)
CCC(=O)N1c2ccccc2NC2=C(C(=O)CC(c3ccccc3F)C2)C1c1ccc(C)cc1 (stereo unspecified)	1.02 ± 0.12	1.07 ± 0.079	1 ± 0.064	0.985 ± 0.043	1.35 ± 0.3	1.07 ± 0.072	1.01 (active)
CC[C@@]1(O)C(=O)OCc2c1cc1n(c2=O)Cc2cc3c(CN(C)C)c(O)ccc3nc2-1 [Prestw-1196]	2.33 ± 0.13	1.27 ± 0.08	2.43 ± 0.16	2.88 ± 0.099	3.79 ± 0.35	3.07 ± 0.43	0.689 (inactive)
CCN1CC(CCN2CCOCC2)C(c2ccccc2)(c2ccccc2)C1=O (stereo unspecified)	1.18 ± 0.32	1.04 ± 0.072	1.05 ± 0.067	0.874 ± 0.03	1.28 ± 0.14	1.29 ± 0.24	1.01 (active)
Cc1cc(OCC(=O)NN=Cc2ccc(O)c([N+](=O)[O-])c2)ccc1Cl	1.03 ± 0.29	1.04 ± 0.092	1.02 ± 0.093	1 ± 0.041	1.08 ± 0.2	1.13 ± 0.13	0.998 (active)
COC(c1ccccc1)(c1ccccc1)C(Oc1nc(C)cc(C)n1)C(=O)O (stereo unspecified) [Prestw-1497]	0.986 ± 0.077	0.945 ± 0.07	0.936 ± 0.091	1.09 ± 0.052	1.31 ± 0.18	1.44 ± 0.32	1.05 (active)
